High-throughput results from PubChem.
JMJD2A Tudor inh = blocks the human JMJD2A Tudor domain; AlphaScreen JMJD2A-Tudor / H3K4me3 peptide binding; Potency, µM (doses to about 114 µM), hits mostly inhibitors; 4.4% of 390,000 active; AID 504339; also: nearly all actives have a fitted effect of over 50% in size
TDP1 block = blocks human tyrosyl-DNA phosphodiesterase 1; Q9NUW8; recombinant TDP1, AlphaScreen DNA substrate cleavage; Potency, µM (highest dose often 130 µM), hits mostly inhibitors; 0.28% of 350,000 active; AID 485290; also: nearly all actives have a fitted effect of over 40% in size
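Signal: AlphaScreen proximity between streptavidin donor and anti-FITC acceptor beads on intact substrate. Reaction: Tdp1 1 nM, substrate 15 nM final, 5 min RT after 15 min compound preincubation.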
G9a block = G9a (human) methyltransferase inhibition | Q96KQ7 | G9a H3K9 monomethylation, AlphaScreen, 2 h | Potency, µM (series often up to 102 µM), hits mostly inhibitors | 8.8% of 350,000 active | AID 504332; also: nearly all actives have a fitted effect of over 75% in size
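Using a bead-based AlphaScreen, monomethylated H3K9 product from 2 h room-temperature reactions (G9a 20 nM, peptide 500 nM, SAM 20 uM) was detected with 0.5 ug/mL rabbit anti-H3K9me1 antibody.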
Sfp inh = blocks B. subtilis Sfp PPTase activity | Q9F4F7 | Biochemical Sfp PPTase activity, qHTS | Potency, µM, usual class: inhibitors | 3.5% of 310,000 active;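 also: the enzyme is Sfp with the accession as filed and its product quenches rhodamine fluorescence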
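Fluorescence-quenching assay: 15 nM Sfp-PPTase preincubated 15 min at room temperature with compound, then 5 uM rhodamine-CoA and 12.5 uM BHQ-2-labelled YbbR peptide added. Fluorescence (ex 525/em 598 nm) read at start and after 30 min; difference gives rate.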
HP1b binding inh = inhibitors of HP1-beta chromodomain binding to methylated histone tails; P83916; AlphaScreen HP1-beta / biotin-H3K9me3 peptide binding; Potency, µM (doses to about 114 µM), hits mostly inhibitors; 0.56% of 390,000 active; also: nearly all actives have a fitted effect of over 70% in size
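AlphaScreen: HP1-beta (50 nM) preformed 30 min with biotin-H3(1-18)K9me3 peptide (50 nM) in PBS pH 7.4, 0.01% Tween-20. Compound added for 30 min at RT, then streptavidin donor/nickel chelate acceptor beads (10 ug/mL) for 30 min.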
BAZ2B block = BAZ2B (human) inhibition; AlphaScreen BAZ2B-H3K14Ac peptide displacement; 4.4% of 360,000 active; AID 504333; Potency, µM (doses to about 114 µM), hits mostly inhibitors; also: nearly all actives have a fitted effect of over 60% in size
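BAZ2B (50 nM) with biotin-H3(5-23)K14Ac peptide (50 nM) in PBS pH 7.4, 0.01% Tween-20, preformed 30 min, then compound 30 min at room temperature; top concentration 110uM. AlphaScreen streptavidin donor/nickel chelate acceptor beads (10 ug/mL final), 20 min dark, signal read.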
Large screens that a line does not name were inactive; ! = repeats disagree. Sampled rows, rich in hits. Any-hit rate of the full collection: about 12%. Calls follow the shape of the dose curve; as a rule, active = well fitted curve in the direction sought with a large enough effect; inconclusive = small, poorly fitted or top-dose-only effect, or another doubt; inactive = no such curve, though single readings can be large; an effect the other way counts as inactive or inconclusive.

COc1cc([C@@H]2c3cc4c(cc3[C@@H](O[C@@H]3O[C@H]5CO[C@@H](C)O[C@@H]5[C@@H](O)[C@H]3O)[C@@H]3COC(=O)[C@@H]23)OCO4)cc(OC)c1O	Sfp inh 89µM (no result: JMJD2A Tudor inh, G9a block, HP1b binding inh, BAZ2B block)
COC(=O)c1ccc([C@H]2CC(=O)O2)cc1	none (no result: TDP1 block, G9a block)
Cc1ccc(-n2c(=O)c3c4c(sc3n(Cc3cccc(Cl)c3)c2=O)CCC4)cc1C	none (no result: Sfp inh)
COc1ccc(-c2c(C)nn(-c3ccccc3)c2NC(C)=O)cc1OC	none (no result: TDP1 block, G9a block)
Cc1ccc(C)c(S(=O)(=O)N2CCN(CC(=O)NC(=O)NCc3ccco3)CC2)c1	JMJD2A Tudor inh 50µM, HP1b binding inh inconclusive
COc1cccc(/C=N/N2CCN(C3c4ccccc4-c4ccccc43)CC2)c1O	JMJD2A Tudor inh inconclusive, G9a block 35.5µM
N#Cc1ccccc1NC(=O)CN(Cc1ccccc1)Cc1ccccc1	none (no result: TDP1 block)
COc1ccccc1-c1nc(-c2ccc(Br)o2)no1	G9a block 50µM!
COc1ccc(-c2cn3c(C)c(C(=O)N4CCc5ccccc5C4)sc3n2)cc1	JMJD2A Tudor inh inconclusive, G9a block 35µM, BAZ2B block inconclusive (no result: TDP1 block)
Cc1ccc2c(c1)c1c(c(=O)n(-c3cccc(Cl)c3)c(=O)n1CC(N)=O)n2C	none (no result: Sfp inh)
COc1ccc(CNC(=O)C(c2ccco2)N(C(=O)c2snc(C(N)=O)c2N)c2ccccc2OC)cc1 (centres undefined)	none (no result: TDP1 block)
COc1ccccc1OCCCCNC(C)(C)C	none (no result: BAZ2B block)
O=S1(=O)c2cccc3cccc(c23)N1Cc1nnc(-c2ccccc2Br)o1	G9a block 56.2µM
Cc1occc1C(=O)Nc1ccc(S(N)(=O)=O)cc1	JMJD2A Tudor inh 22.4µM, HP1b binding inh inconclusive (no result: G9a block)
Cc1ccc(C(OCC(O)CNC(CO)C(O)c2ccc([N+](=O)[O-])cc2)c2ccccc2)cc1 (centres undefined)	JMJD2A Tudor inh 40µM, G9a block 13µM, HP1b binding inh inconclusive, BAZ2B block 50µM (no result: TDP1 block)
CC(N1CCOC1=O)S(=O)(=O)c1ccccc1 (centres undefined)	G9a block inconclusive, Sfp inh 63µM, BAZ2B block 50µM
CC(C)c1ccc(NC(c2nnc(-c3ccccc3)o2)c2ccc(F)cc2Cl)cc1 (centres undefined)	none (no result: Sfp inh)
O=C1N(CCCCN2C(=O)C3(OCCO3)c3ccccc32)c2ccccc2C12OCCO2	none
COC(=O)c1ccc(/C=C/C(=O)c2ccc(OC)cc2)cc1	JMJD2A Tudor inh 100µM
COc1ccc(-c2nn(-c3ccccc3)cc2/C=C2/SC(=S)N(CCC(=O)O)C2=O)cc1	JMJD2A Tudor inh 20µM, G9a block 40µM, HP1b binding inh 35µM, BAZ2B block 18µM (no result: TDP1 block)
O=C(O)C1Sc2[nH]c(=O)sc2C2c3ccc(O)cc3OC(=O)C12 (centres undefined)	G9a block 40µM, Sfp inh inconclusive, HP1b binding inh inconclusive
Cc1sc2nc(SCC(=O)Nc3cccc(S(N)(=O)=O)c3)[nH]c(=O)c2c1C	JMJD2A Tudor inh 89µM, HP1b binding inh inconclusive (no result: G9a block, Sfp inh, BAZ2B block)
Cc1c(N(C)S(=O)(=O)c2cccc(C(=O)NCC3CCCO3)c2)c(=O)n(-c2ccccc2)n1C (centres undefined)	none (no result: Sfp inh)
Cc1cc2c(cc1C)CSC(c1c(O)ccc3ccccc13)SC2	G9a block inconclusive, BAZ2B block inconclusive
Cc1nn(C)c2c1c(C(F)(F)F)cc(=O)n2C(C)C(=O)NCCC(C)C (centres undefined)	none (no result: Sfp inh)
Cc1ccc(S(=O)(=O)N(CCC(=O)O)c2ccccc2)cc1	G9a block 56µM
CC(=O)OCc1ccco1	none (no result: JMJD2A Tudor inh, G9a block, Sfp inh, HP1b binding inh, BAZ2B block)
COc1cccc(OCC(O)CN2CCN(C(c3ccccc3)c3ccccc3)CC2)c1 (centres undefined)	none (no result: TDP1 block, G9a block, Sfp inh, BAZ2B block)
Clc1ccc(-c2cn3cccnc3n2)cc1Cl	none
Oc1c(N=NC(=S)Nc2ccccc2F)c2ccccc2n1Cc1ccccc1F	JMJD2A Tudor inh inconclusive, G9a block 11.2µM, HP1b binding inh inconclusive
Cc1ccc(NC(=O)Cn2c(-c3ccc4c(c3)OCO4)cn(-c3ccccc3)c2=O)cc1C	JMJD2A Tudor inh inconclusive, G9a block inconclusive (no result: Sfp inh)
CCCC1CC(C)(C(=O)CSc2n[nH]c(-c3ccccc3)n2)OC1=O (centres undefined)	JMJD2A Tudor inh 35µM, G9a block 32µM, Sfp inh 79µM, BAZ2B block inconclusive
CC1(C)CC(=O)C(Sc2ccccc2[N+](=O)[O-])=C(O)C1	G9a block 50.1µM, Sfp inh inconclusive, BAZ2B block inconclusive
COc1ccc2c(c1)OC/C(=C/c1ccc(O)c(O)c1)C2=O	none (no result: JMJD2A Tudor inh, HP1b binding inh, BAZ2B block)
CC(C)c1ccc(CN2CCN(S(=O)(=O)c3ccc(Cl)s3)CC2)cc1	none (no result: Sfp inh)
O=C(O)c1cccc(NS(=O)(=O)c2ccc3c(c2)C(=O)c2ccccc2C3=O)c1	BAZ2B block inconclusive (no result: G9a block)
CSc1nc(-c2cccs2)c(C#N)c(=O)[nH]1	G9a block 44.7µM
COc1ccc(C(=O)CC(=O)c2ccc(OC)cc2)cc1	none (no result: TDP1 block)
COC(=O)c1ccc(N=NN2CCOCC2)cc1	none
COc1cccc(CNC(=O)CCC2CCCN(C(=O)c3cccnc3SC)C2)c1 (centres undefined)	JMJD2A Tudor inh 40µM
COc1ccc(Cn2c(=O)[nH]c3cc(C(=O)NCCC(C)C)ccc3c2=O)cc1	none (no result: Sfp inh)
COC(=O)/C=C1\S/C(=N/NC(=O)c2ccccc2)NC1=O	G9a block inconclusive, BAZ2B block inconclusive
CCN(CC)C(=O)c1ccc2c(=O)n(Cc3cccc(Br)c3)c(=S)[nH]c2c1	none (no result: TDP1 block)
Cc1ccc(C)c(Cn2c(C(C)NC(=O)c3ccc(F)cc3)nc3ccccc32)c1 (centres undefined)	none (no result: Sfp inh)
CCCCNC(=O)c1nn(C)c2c1CSc1ccccc1-2	JMJD2A Tudor inh inconclusive, G9a block 16µM, BAZ2B block inconclusive (no result: Sfp inh)
COc1ccccc1-c1noc(CCC(=O)Nc2ccccc2Cl)n1	G9a block 2.8µM, Sfp inh 10µM
COc1ccc(CCNC(=O)c2ccc(CNS(=O)(=O)c3cc(C)ccc3C)cc2)cc1OC	G9a block 22µM
CCN(CC(=O)Nc1cc(Cl)ccc1C)C(=O)CC1CCCC1	none (no result: G9a block, Sfp inh, BAZ2B block)
Clc1ccc(SCCCCN2CCOCC2)cc1	JMJD2A Tudor inh 5.6µM, G9a block 4µM, HP1b binding inh 40µM, BAZ2B block 32µM
Cc1ccc(O)c(NC(=O)CSc2n[nH]c(-c3ccccc3)n2)c1	none
CCOc1ccc(NC(=O)CSc2ncc(-c3ccc(F)cc3)n2Cc2ccco2)cc1	G9a block inconclusive, BAZ2B block 8.9µM (no result: TDP1 block)
